From PubChem BioAssay AID1347423 (Functional Genomics Laboratory (NCATS/FGL), 2020)
Screen size: about 52,000 sequences; about 210 (0.4%) were called active. This is one part of a sample in which actives are shown more often than they occur.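 How the source made its calls: active means gene whose silencing raises cell survival under the drug, median off-target-corrected z-score across its silencing RNAs 2 or more; inactive means the rest.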

Assay: Resistance to Poly (ADP-Ribose) Polymerase inhibitor: Gene Identification via Genome-wide siRNA Screen
Conditions: mouse BRCA2 R2336H ES cells, olaparib, CellTiter-Glo viability; active compounds read high
How it was run: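 Mouse BRCA2 R2336H ES cells were reverse-transfected with siRNA (20 nM final), treated at 48 h with 500 nM olaparib, and read by CellTiter-Glo after 72 h. Scores: MAD-based z per siRNA, median per gene, seed off-target correction.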

Sequence	z-score
GGAGAAACUUCAACUCUUATT against Resp18	0.73 (inactive)
CGUGUGAGGUUUGUGAAAGTT against Gzmf	-2.41 (inactive)
GCUACUCAUGCUAGAUGACTT against Gba	1.64 (inactive)
CCUCUAGUAAAGAAAUAGATT against 2610019N13Rik	-2.5 (inactive)
GCGUAUCCCAGAUAUCCGATT against BC064033	0.0741 (inactive)
GGAUUUCGACAAUAUGAAGTT against Chrnb2	2.24 (active)
CGCUGAAAUAAAGACCAGATT against 2400010G15Rik	1.99 (active)
GGAUGUCACAACAGUUAUGTT against Otog	1.4 (inactive)
GGAAUGUUCUGUCGCUAUGTT against Nrp1	0.0552 (inactive)
GGCACACGGUUUUCAUUAATT against Pcdhb5	-0.354 (inactive)
CGUAAAACUCUUAGGCAUGTT against Npm1	2.54 (active)
GGAAGGAAGAGAAAAACAATT against D11Ertd730e	-1.34 (inactive)
GCUUUAGAUACGUGAUUAGTT against 5830417C01Rik	-1.26 (inactive)
GGAUUCACGUAAGAUUGACTT against Prlpb	1.33 (inactive)
CCAAGUAUUUCACAAACCGTT against Slc29a1	1.5 (inactive)
CCAUCUAUGAUCCCAGAGCTT against Fbxw9	0.241 (inactive)
GGACUACCUCACACUCUUCTT against Oprs1	-0.235 (inactive)
CGAGAUCACGAGAUCGGUUTT against Prdm4	2.21 (inactive)
CCCACAGGGAUUUAUUUAUTT against Slc37a1	1.36 (active)
GCUACUGAGUUAUAGAAAGTT against Olfr1316	0.323 (inactive)
GGUGUCUGAAUUUGUGGCUTT against Abtb1	1.65 (inactive)
GGCAAAGAUCGCAUCUUAATT against Eif2c2	0.222 (inactive)
GGAGAUGACGUGAAAACAATT against Srf	1.93 (inactive)
GGAUAUUGAACACUUCUUGTT against D330017J20Rik	1.25 (inactive)
GGCGAUCUAUCACACUGUGTT against Chst7	1.39 (inactive)
GGUCAUGGAAGAAGCAAAGTT against 5730555F13Rik	2.7 (inactive)
GCUCAAACAGAUACACGGATT against Ap2a2	0.288 (inactive)

Sequence	z-score
GGAGAUGUGUGCUAUGUGGTT against Gzmb	-1.14 (inactive)
GGACUUAUCGGUUAUCUUUTT against Nap1l2	0.654 (inactive)
GGAGAUGAACAAGGACCUATT against Apoa1	1.02 (active)
GGGACUUUUUUUGAAUCCUTT against Ndrg3	0.835 (inactive)
GGAGAGAAAGAAGUUGUUGTT against Lcn5	2.43 (inactive)
GGUGGCAUGUCAUUGCUUCTT against Igf2	1.16 (inactive)
GGUGAAAACCCUAACAGUCTT against A130007F10Rik	0.653 (inactive)
GGAAAUAAGACUCAGGUCATT against Gtf2a1	-1.44 (inactive)
GCUUAGACUCACCAAAGGCTT against Gpr26	1.11 (inactive)
GGAGUUCAUUCUGAAUCAGTT against Etohi2	-0.817 (inactive)
GCGACAACGAUUUUGAAAUTT against Rsu1	0.756 (inactive)
CGUGUAAAAGCCGGAUUGATT against 1500015L24Rik	0.909 (inactive)
GGGCUUCGAUGCUAUCAUCTT against 6430573F11Rik	0.734 (inactive)
CCACUUUUUUAGAUCCCUGTT against AA960436	-0.149 (inactive)
GGCACAUGCCCUUUUCUACTT against Cog1	0.266 (inactive)
GCUCUCACACCCUUAUGUATT against Sdfr1	-1.45 (inactive)
GGGAUCCGAAUUCUGACCATT against 2010305C02Rik	1.23 (inactive)
GCACAAGAGGUAUCCUUGCTT against A630038D02	-0.381 (inactive)
CCUUGAUGACGAAAACAUATT against Plekha2	0.756 (inactive)
CCCUUGGAGGAAGCUAACUTT against Pde2a	1.27 (active)
CCAUUCGGACCAAAGUGUATT against 4930563C04Rik	-1.48 (inactive)
CCUACUUCCUCCAUUUAGGTT against 5033413D22Rik	1.42 (inactive)
GGAGAACACUUUAAUGCUGTT against 9230106D23Rik	0.667 (inactive)
CCAGUCCUACUUAGCAAAGTT against BC046404	1.34 (inactive)
GGUCGGAAGAAUCUAAAGGTT against Dmp1	0.0661 (inactive)
GGACAAAGGUGUCAACUCCTT against Crmp1	-0.491 (inactive)
GCUGUAUUGAAGGUCCCUUTT against Olfr744	-2.34 (inactive)

Sequence	z-score
GCAAGUGGUAAUGGUGACCTT against Tex15	-0.249 (inactive)
GCUACGAGAGGUCAUUUCCTT against Chrnb1	2.48 (active)
GGAACAGAAAGCUAUGGAUTT against Surf6	-0.706 (inactive)
GCAAGUCCUACAAUACAACTT against Tk1	-0.837 (inactive)
GGCCAACUGAUUAAGAAACTT against Chrnb1	2.28 (active)
GCCUCUUUGAUAGCAAAAGTT against Cct6a	0.0125 (inactive)
GGAAGUUUCUGAAUGCUGUTT against Klrd1	2.01 (active)
GCGGCAUAAGUCCAAGCACTT against Crk7	-1.76 (inactive)
GGGAGAUCUUUAAGAGAAATT against Tcfap2a	-0.65 (inactive)
CCAUCUUGGGUUCUGGUCATT against BC057627	-0.312 (active)
CCACUGAAGUUUUCAUUCUTT against Olfr1055	0.663 (inactive)
GCUACUAUAUGCGUUUCUUTT against Fads2	1.88 (inactive)
GCACAGUGGAUGCAAUCAGTT against Btbd1	0.346 (inactive)
GGUGUGGGUGGGAAAAGAATT against 2610027C15Rik	-1.77 (inactive)
GGAAAUACGGCUUCAUCUATT against Cyp26a1	0.936 (inactive)
GGUGUUCCUGUCUUUCAUGTT against Chordc1	-1.35 (inactive)
GCUUAAAACAGACCAUUUUTT against 1700013G20Rik	0.824 (inactive)
CCUGAGAACAUUUUAAUCATT against Tas2r116	-0.685 (inactive)
GCCUCAUUGAAAGGAUCCATT against GnT-IX	-0.888 (inactive)
GGAUGUCCCACUGCUUUACTT against 5730466C23Rik	-0.562 (inactive)
GGAACAGUCUGAAAUACACTT against Usp18	0.039 (active)
GGUUUUGGCUCGAAGGAAATT against Tead2	-1 (inactive)
CCCUAGAAUGGGAAUGUCATT against C030022K24Rik	0.313 (inactive)
GCAUUCGGCUGAGAAGAUGTT against Foxb2	-1.8 (inactive)
GCAAGCAGAUCUGAUAUCATT against 2700050F09Rik	4.76 (active)
GGUGAAACUGAAUAAAAUCTT against 4931406C07Rik	1.09 (inactive)
GGACCAGGUUCACUUCCCUTT against Ovol1	0.343 (inactive)

Sequence	z-score
CCUUAUUGGGUCAUAAGCATT against 2210403B10Rik	0.798 (inactive)
GGAGCCAUGACUUUUCACUTT against Sec22l1	0.164 (inactive)
GCUAUUAUUGCAAUGUCAGTT against Trim38	-0.00296 (inactive)
GCUUUUGAUCCACAGAUUUTT against Prss33	2.34 (active)
GGACAGAGUUCGAUCGACUTT against BC021523	-0.107 (inactive)
GGAAGAGAGAUGGAAAAAATT against Gcnt1	-0.555 (inactive)
GGAGCAGUAUAUCCUACAUTT against Olfr510	0.104 (active)
CAAACCCAUGUUCUAAAUGTT against Oog3	0.339 (inactive)
GCCUUCAAAUGAAGGAAGGTT against Olfr699	-0.519 (inactive)
CCGCAUGACACGACAUGUATT against BC034097	2.56 (active)
GGAGGAAAAAAAGUGAAGATT against Zfp339	0.689 (inactive)
GGGAGAAGAAGAUACACCATT against Usp47	2.16 (active)
CCCUUCCAACAAUUAUACUTT against Tmem27	1.04 (inactive)
GGGCUGAUGUGGGCUAAAUTT against 1110001E17Rik	4.07 (active)
CCCACUUAUAUAUGUAGUUTT against 2410187C16Rik	-0.391 (inactive)
GGGCCUUUGGAUGUUGCUATT against Abcc10	1.24 (inactive)
CCAAAACAACCACAAGUAGTT against A930006D11	-2.39 (inactive)
GCUGUUGGUUUCUACUCACTT against Adam21	1.43 (active)
GCCACCUCUUAUGAGGCUUTT against D630045E04Rik	-1.04 (inactive)
GGACAAGGAUGCAAUUAUCTT against 4833427G06Rik	-2.12 (inactive)
CACGGGCAUCCUUGACUCCTT against Mbp	0.994 (inactive)
CCAUGACAUUUCCUAAGUUTT against B130022O04Rik	-2.2 (inactive)
GCUCUACUGCUUCCUUGUUTT against Olfr973	-2.32 (inactive)
GCGAUUAAUGGCAUAGUUUTT against Sara1	-1.04 (inactive)
